Calls of active or inactive are those of the source. The calls were made as follows: active = hit-call score of the fitted dose curve at least 0.9, where 1 is the maximum; inactive = score below 0.9.

The test is described as follows: ATG_MRE_CIS: Attagene CIS-FACTORIAL HepG2 Assay for human Metal Responsive Element (MRE) (AID 2282954). The settings on record: HepG2 MRE cis-reporter transcription, Attagene multiplex; actives raise or lower the signal. The protocol:
ATG_CIS is a cell-based, multiplexed-readout assay that uses HepG2, a human liver cell line, with measurements taken at 24 hours after chemical dosing in a 24-well plate.ATG_MRE_CIS is one of 52 assay component(s) measured or calculated from the ATG_CIS assay. It is designed to make measurements of mRNA induction, a form of inducible reporter, as detected with fluorescence intensity signals by Reverse transcription polymerase chain reaction (RT-PCR) and Capillary electrophoresis technology.Data from the assay component ATG_MRE_CIS was analyzed into 1 assay endpoint. This assay endpoint, ATG_MRE_CIS, was analyzed with bidirectional fitting relative to DMSO as the negative control and baseline of activity. Using a type of inducible reporter, measures of mRNA for gain or loss-of-signal activity can be used to understand the reporter gene at the transcription factor-level as they relate to the gene MTF1. Furthermore, this assay endpoint can be referred to as a primary readout, because this assay has produced multiple assay endpoints where this one serves a reporter gene function. To generalize the intended target to other relatable targets, this assay endpoint is annotated to the dna binding intended target family, where the subfamily is zinc finger.
Human liver HepG2 cells are transiently transfected with multiple reporter transcription units (MRTUs) in 6-well plates using FuGene 6 reagent (Roche; 3 ml FuGene/1 mg DNA). The MRTU constructs are regulated by a cis-regulating element (promoter). […] A major difference between the CIS and TRANS system is that in CIS activities of endogenous TFs are measured, whereas the TRANS assay evaluates changes in activities of exogenous, chimeric NR-Gal4 proteins. […] At the end of 24 hour incubation, total RNA was isolated using TriZol reagent (Invitrogen). The isolated RNA is then reverse-transcribed using oligo(dT) primer and Mo-MLV reverse transcriptase (Invitrogen) with DNAse I (Ambion) treatment for 30 min. The one-tenth of the produced cDNA was amplified by PCR using Taq DNA polymerase (Invitrogen) and two reporter sequence-specific primers. The PCR products were fluorescently labeled by primer extension with 6-arboxyfluorescein (6-FAM) 5'-labeled reporter sequence-specific primer (2 min at 95 C, 20 s at 68 C and 10 min at 72 C) and these products were digested with 5U of HpaI (New England Biolabs) for 2h at 37 C. The fragments were purified using Qiaquick PCR columns (Qiagen), analyzed on an ABI 3130xL genetic analyzer (Applied Biosystems) with peak positions identified by using a set of X-rhodamine (ROX)-labeled MapMarker1000 molecular weight standards (BioVentures). The raw capillary electrophoresis data was processed using Attagraph software (Attagene).
`CCCCCCCCCCCCCCCCCCOS(=O)(=O)O`: the half-maximal activity concentration (AC50) was 23.2 µM (active).
Take `CCCCNS(=O)(=O)c1ccc(C)cc1`: the call was inactive.
In the case of `NC(=O)Nc1ccccc1`, the call was inactive.
For `CCCCCCCOC(=O)c1ccc(O)cc1`, the AC50 is 52.6 µM (active).
As for `O=S(=O)(O)c1ccc(Nc2nc(Nc3ccc(C=Cc4ccc(Nc5nc(Nc6ccc(S(=O)(=O)O)cc6)nc(N(CCO)CCO)n5)cc4S(=O)(=O)O)c(S(=O)(=O)O)c3)nc(N(CCO)CCO)n2)cc1`, the result was inactive.
In the case of `COc1ccc(-c2coc3cc(O)cc(O)c3c2=O)cc1`, the AC50 is 138 µM (active).
For the compound `CCCCNS(=O)(=O)c1ccccc1`, the compound was classed as inactive.
For the compound `CC1=C(O)C(=O)C(C)O1` (stereo not given), the result was inactive.
The same measure, in the same setting: the same measure for `Cc1c(Cl)cccc1Cl`: “inactive”; for `O=C(Oc1ccccc1)c1ccccc1C(=O)Oc1ccccc1`: “inactive”.
Take `CCCCCCCCCCCC(C)=O`: the AC50 was 179 µM (active).
For `N#Cc1ccc(C(c2ccc(C#N)cc2)n2cncn2)cc1`, the result was inactive.
Consider `CCCCC/C=C\C/C=C\CCCCCCCC(=O)O`, for which the AC50 is 149 µM (active).
For the compound `CC(C)(CO)COC(=O)C(C)(C)CO`, the compound was classed as inactive.
Still for that read-out and setting: the same measure for `Cc1ccccc1CCO`: “inactive”.
On the same count and under the same terms, the same measure for `CC1(C)C(=O)N(CO)C(=O)N1CO`: “inactive”.
For `CCN(CC)c1cccc(C)c1`, the result was inactive.
Still for that read-out and setting: the same measure for `CCC(C)C(=O)OC` (stereo not given): “inactive”; for `CCC(C)c1ccccc1` (stereo not given): “inactive”.
Regarding `O=C(OCc1ccccc1)c1ccc(O)cc1`, the AC50 is 125 µM (active).
Take `CCOC(=O)c1ccc(C)cc1`: the call was inactive.
On the same count and under the same terms, the same measure for `CC(C)C(=O)OCCc1ccccc1`: “inactive”.
Still for that read-out and setting: the same measure for `CCOB(OCC)OCC`: “inactive”.
Regarding `CCc1occc(=O)c1O`, the result was inactive.
The same measure, in the same setting: then `CCCC1CCCC(=O)O1` (stereo not given), with “inactive”; and `CCN1CCCC1=O`, with “inactive”.
As for `c1ccc(Nc2cccc3ccccc23)cc1`, the AC50 is 49.7 µM (active).
Consider `COc1nccnc1CC(C)C`, for which the compound was classed as inactive.
The same measure, in the same setting: the same measure for `CCCCC(CC)COC(=O)/C=C/c1ccc(OC)cc1` (stereo not given): “inactive”; for `CCCCCCCCCCCCC`: “inactive”.
With `O=S(=O)(O)c1ccc(N=Nc2c(O)ccc3ccccc23)cc1`, the outcome was inactive.
On to `Cc1cc(C)n(CO)n1`, for which the outcome was inactive.
On the same count and under the same terms, the same measure for `C=C(C)C(=O)OCCCCCCCCCCCC`: “inactive”; for `C=Cc1cccc(C)c1`: “inactive”; for `CC(C)=NNC(N)=S`: “inactive”.
For `CC(CCC(=O)O)(c1ccc(O)cc1)c1ccc(O)cc1`, the compound was called inactive.
The same measure, in the same setting: the same measure for `O=C(O)C(F)(F)C(F)(F)C(F)(F)C(F)(F)C(=O)O`: “inactive”.
`O=C(Nc1ccccc1)c1cc(Cl)ccc1O`: the AC50 is 23.9 µM (active).
Consider `CN(C)c1ccc2nc3ccc(=[N+](C)C)cc-3sc2c1`, for which the result was inactive.
In the case of `c1ccc2c(c1)[nH]c1ccccc12`, the compound was classed as inactive.

Broadly, the AC50 is the concentration giving half of the maximal activity seen.

The values are drawn from PubChem BioAssay (EPA / NIEHS).
